Results taken from PubChem BioAssay AID748 (Sanford-Burnham Center for Chemical Genomics, 2007).
About 100 (0.1%) of roughly 96,000 compounds were called active.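 The calls were made as follows: active = displacement above 50% at 20 µM plus a fluorescence interference ratio under 1.5; inactive = the rest.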 For the sample, actives were picked, then their nearest neighbours and some compounds at random. Potency and affinity values are given separately.

target: Bcl-2-like protein 10 (Homo sapiens) (UniProt Q9HD36); assay: Bcl-B/TR3 peptide binding disruption – biochemical, fluorescence polarization, FITC-TR3 peptide, selectivity assay for Bfl-1 inhibitor project, primary screen (AID 748); details: FP displacement of FITC-TR3 peptide from Bcl-B; at 20 µM; active compounds read high;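 also: plate controls were wells without compound for no effect and wells lacking Bcl-B protein for full effect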

displacement, inactive:
O=C(COC(=O)CCc1ccccc1)Nc1ncc(Cl)cc1Cl 24.2%
C/C(N)=C(/C#N)C(=O)COC(=O)CSc1ccc2ccccc2c1 -15.4%
COc1ccc(C(=O)c2coc3ccc(O)c(CN4CCCCC4)c23)cc1 -2.5%
Cc1cccc(C(=O)NNC2=C(C(=O)C(F)(F)F)CCC2)c1O 10.3%
COC(=O)c1ccccc1NC(=O)c1noc2c1CCCC2 -7.7%
CCc1ccc(-n2nc3ccc(NC(=O)c4ccc5c(c4)OCO5)cc3n2)cc1 -1%
O=c1c2cc(N3CCOCC3)ccc2[nH]c(=S)n1CCCN1CCCCC1 10.5%
CC(=O)NC12CC3CC(C1)CC(C(=O)OCC(=O)Nc1ncc(Cl)cc1Cl)(C3)C2 40.7%
CCCc1nnc(NC(=O)CCC(=O)N2CCN(CCOc3ccc(C)cc3)CC2)s1 1.6%
Cc1cccc(OCCCC(=O)O)c1 -8.7%
O=C(Nc1ccc(N2CCCCC2)cc1)c1cccnc1Cl -16.3%
Cc1ccc(S(=O)(=O)NCC(=O)OC(C)C(=O)Nc2ncc(Cl)cc2Cl)cc1 (stereo not drawn) -1.5%
COC(=O)c1oc2ccc(Br)cc2c1NC(=O)c1ccccc1 -10.4%
COc1ccc(/C=N/NC(=O)COc2ccccc2-c2ccccc2)cc1 -6.4%
Cc1nnc(NC(=O)Cc2cccs2)s1 40.2%
Cc1cccc(NC(=O)CSc2nnc(-c3ccco3)o2)c1C 7.2%
COc1ccc(Nc2nc(N3CCCC3)c3ccccc3n2)cc1 12.9%
CCSc1nnc(NC(=O)c2ccccn2)s1 2.1%
CCOc1ccc(C(c2c(C)[nH][nH]c2=O)c2c(C)[nH][nH]c2=O)cc1OC 8.5%
COCCn1c(=S)[nH]c2cc(OC)c(OC)cc2c1=O 3%
O=C(Nc1cccnc1)c1c(F)cccc1F 7.8%
COc1ccc(C(CNC(=O)c2ccc(S(=O)(=O)N3CCOCC3)cc2)N2CCCCC2)cc1 (stereo not drawn) 0.7%
O=C(CCS(=O)(=O)c1ccc(Br)cc1)N1CCN(Cc2ccccc2)CC1 -5%
Cc1ccc(NS(=O)(=O)c2ccc(C(=O)N3CCN(c4ccccn4)CC3)cc2)cc1 3.6%
Cc1cccc(NC(=O)CSc2nnc(-c3ccco3)c(-c3ccco3)n2)c1C 37.3%
O=C1c2sc3nc4ccccc4n3c2C(=O)N1c1ccccc1Cl 0.8%
CCOC(=O)CNC(=O)c1c2c(nc3ccccc13)CCCC2 7.2%
O=C(CCC1CCCC1)N1CCN(S(=O)(=O)Cc2ccccc2)CC1 -7.6%
